Test results taken from PubChem BioAssay (NCATS).
Inconclusive results are not listed. Calls of active or inactive are those of the source. Calls follow the shape of the dose curve; as a rule, active = well fitted cell-killing curve with a large enough effect; inconclusive = small, poorly fitted or top-dose-only effect, or effect the other way; inactive = flat fitted curve, though single readings scatter.

Tests used:
Assay in all cases: Primary qHTS to identify gynecologic anti-cancer compounds using libraries of approved drugs and bioactive compounds (AID 1345084); also: nearly all actives have a fitted effect of over 55% in size
C33A = conditions: Gynecologic cancer cell panel viability, ATPlite luminescence, 48 h; series mostly up to 57.5 µM
In short: (§1)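 Five-concentration response, 48 h; readout is ATP-driven luciferase luminescence.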

CAOV3 = conditions: Gynecologic cancer cell panel viability, ATPlite luminescence, 48 h; series mostly up to 57.5 µM
In short: as §1

CASKI = conditions: Gynecologic cancer cell panel viability, ATPlite luminescence, 48 h; series mostly up to 57.5 µM
In short: as §1

Es-2 = conditions: Gynecologic cancer cell panel viability, ATPlite luminescence, 48 h; series mostly up to 57.5 µM
In short: as §1

HeLa = conditions: Gynecologic cancer cell panel viability, ATPlite luminescence, 48 h; series mostly up to 57.5 µM
In short: as §1

Hek293T = conditions: Gynecologic cancer cell panel viability, ATPlite luminescence, 48 h, control line for the selectivity index; series mostly up to 57.5 µM
In short: as §1

JEG-3 = conditions: Gynecologic cancer cell panel viability, ATPlite luminescence, 48 h; series mostly up to 57.5 µM
In short: as §1

OV90 = conditions: Gynecologic cancer cell panel viability, ATPlite luminescence, 48 h; series mostly up to 57.5 µM
In short: as §1

PA-1 = conditions: Gynecologic cancer cell panel viability, ATPlite luminescence, 48 h; series mostly up to 57.5 µM
In short: as §1

SKOV3 = conditions: Gynecologic cancer cell panel viability, ATPlite luminescence, 48 h; series mostly up to 57.5 µM
In short: as §1

Tov-21-G = conditions: Gynecologic cancer cell panel viability, ATPlite luminescence, 48 h; series mostly up to 57.5 µM
In short: as §1

Tov112D = conditions: Gynecologic cancer cell panel viability, ATPlite luminescence, 48 h; series mostly up to 57.5 µM
In short: as §1
% is scaled to controls: 0 for no effect and ±100 for the full control effect.

CC1(C)[C@@H]2CC=C(CO[C@@H]3O[C@H](CO[C@@H]4OC[C@H](O)[C@H](O)[C@H]4O)[C@@H](O)[C@H](O)[C@H]3O)[C@H]1C2
inactive: Potency (C33A) | Potency (CAOV3) | outcome (CASKI) | Potency (Es-2) | Potency (HeLa) | Potency (Hek293T) | Potency (JEG-3) | Potency (OV90) | Potency (PA-1) | Potency (SKOV3) | Potency (Tov-21-G) | Potency (Tov112D)

C[C@@H]1O[C@@H](O[C@H]2[C@@H]3C=CO[C@@H](O[C@@H]4O[C@H](CO)[C@@H](O)[C@H](O)[C@H]4O)[C@@H]3[C@@]3(CO)O[C@@H]23)[C@H](O)[C@H](O)[C@H]1OC(=O)/C=C/c1ccc(O)cc1
inactive: Potency (C33A) | Potency (CAOV3) | outcome (CASKI) | Potency (Es-2) | Potency (HeLa) | Potency (Hek293T) | Potency (JEG-3) | Potency (OV90) | Potency (PA-1) | Potency (SKOV3) | Potency (Tov-21-G) | Potency (Tov112D)

C=C(C(=O)O)C1CC(O)C2(C)CCCC(C)(O)C2C1 (configuration not stated)
inactive: Potency (C33A) | Potency (CAOV3) | outcome (CASKI) | Potency (Es-2) | Potency (HeLa) | Potency (Hek293T) | Potency (JEG-3) | Potency (OV90) | Potency (PA-1) | Potency (SKOV3) | Potency (Tov-21-G) | Potency (Tov112D)

O=C(OCC1=C[C@@H](O)[C@@H]2C=CO[C@@H](O[C@@H]3O[C@H](CO)[C@@H](O)[C@H](O)[C@H]3O)[C@H]12)c1ccc(O)cc1
inactive: Potency (C33A) | Potency (CAOV3) | outcome (CASKI) | Potency (Es-2) | Potency (HeLa) | Potency (Hek293T) | Potency (JEG-3) | Potency (OV90) | Potency (PA-1) | Potency (SKOV3) | Potency (Tov-21-G) | Potency (Tov112D)

Cc1c(NC(=O)N2CCOCC2)ccc2c1c1ccccc1n2C(C)C
inactive: Potency (C33A) | Potency (CAOV3) | outcome (CASKI) | Potency (Es-2) | Potency (HeLa) | Potency (Hek293T) | Potency (JEG-3) | Potency (OV90) | Potency (PA-1) | Potency (SKOV3) | Potency (Tov-21-G) | Potency (Tov112D)

CCCO[C@@H]1O[C@H](CO)[C@@H](O)[C@H](O)[C@H]1O[C@@H]1OC[C@@H](O)[C@H](O)[C@H]1O
inactive: Potency (C33A) | Potency (CAOV3) | outcome (CASKI) | Potency (Es-2) | Potency (HeLa) | Potency (Hek293T) | Potency (JEG-3) | Potency (OV90) | Potency (PA-1) | Potency (SKOV3) | Potency (Tov-21-G) | Potency (Tov112D)

COc1cc(O)cc(C)c1C(=O)O[C@H]1[C@@H](O)[C@@H](n2ccc(=O)[nH]c2=O)O[C@@H]1CO
inactive: Potency (C33A) | Potency (CAOV3) | outcome (CASKI) | Potency (Es-2) | Potency (HeLa) | Potency (Hek293T) | Potency (JEG-3) | Potency (OV90) | Potency (PA-1) | Potency (SKOV3) | Potency (Tov-21-G) | Potency (Tov112D)

COc1ccc(NC(=O)c2ccc(-c3ccc(C(N)=O)cc3C)cc2)cc1N1CCN(C)CC1
inactive: Potency (C33A) | Potency (CAOV3) | outcome (CASKI) | Potency (Es-2) | Potency (HeLa) | Potency (Hek293T) | Potency (JEG-3) | Potency (OV90) | Potency (PA-1) | Potency (SKOV3) | Potency (Tov-21-G) | Potency (Tov112D)

CCC/C=C1\OC(=O)C2=C1CCC(O)C2O (configuration not stated)
inactive: Potency (C33A) | Potency (CAOV3) | outcome (CASKI) | Potency (Es-2) | Potency (HeLa) | Potency (Hek293T) | Potency (JEG-3) | Potency (OV90) | Potency (PA-1) | Potency (SKOV3) | Potency (Tov-21-G) | Potency (Tov112D)

COc1cccc(C(=O)NCCNc2nc3cc(C)cc(C)c3cc2C#N)c1
inactive: Potency (C33A) | Potency (CAOV3) | outcome (CASKI) | Potency (Es-2) | Potency (HeLa) | Potency (Hek293T) | Potency (JEG-3) | Potency (OV90) | Potency (PA-1) | Potency (SKOV3) | Potency (Tov-21-G) | Potency (Tov112D)

COc1cc2c(cc1O)CC(O)(CO)C(CO)C2c1ccc(OC2OC(CO)C(O)C(O)C2O)c(OC)c1 (configuration not stated)
inactive: Potency (C33A) | Potency (CAOV3) | outcome (CASKI) | Potency (Es-2) | Potency (HeLa) | Potency (Hek293T) | Potency (JEG-3) | Potency (OV90) | Potency (PA-1) | Potency (SKOV3) | Potency (Tov-21-G) | Potency (Tov112D)

O=C(O)[C@H](Cc1ccccc1)Oc1ccc(-c2ccccc2)cc1
inactive: Potency (C33A) | Potency (CAOV3) | outcome (CASKI) | Potency (Es-2) | Potency (HeLa) | Potency (Hek293T) | Potency (JEG-3) | Potency (OV90) | Potency (PA-1) | Potency (SKOV3) | Potency (Tov-21-G) | Potency (Tov112D)

COC(=O)C1=COC(OC2OC(CO)C(O)C(O)C2O)C2C(C)C(OC(=O)/C=C/c3ccc(O)cc3)C(O)C12 (configuration not stated)
inactive: Potency (C33A) | Potency (CAOV3) | outcome (CASKI) | Potency (Es-2) | Potency (HeLa) | Potency (Hek293T) | Potency (JEG-3) | Potency (OV90) | Potency (PA-1) | Potency (SKOV3) | Potency (Tov-21-G) | Potency (Tov112D)

C=C1C(O)C(O)C2(CC3C(C)=CCC4C(C)(C(=O)O)CCCC34C)OC2C1O (configuration not stated)
inactive: Potency (C33A) | Potency (CAOV3) | outcome (CASKI) | Potency (Es-2) | Potency (HeLa) | Potency (Hek293T) | Potency (JEG-3) | Potency (OV90) | Potency (PA-1) | Potency (SKOV3) | Potency (Tov-21-G) | Potency (Tov112D)

CC1=CC(=O)[C@]2(O[C@@H]3O[C@@H](C)[C@H](O)[C@@H](O)[C@H]3O)C=CO[C@@H](O[C@@H]3O[C@H](CO)[C@@H](O)[C@H](O)[C@H]3O)[C@H]12
inactive: Potency (C33A) | Potency (CAOV3) | outcome (CASKI) | Potency (Es-2) | Potency (HeLa) | Potency (Hek293T) | Potency (JEG-3) | Potency (OV90) | Potency (PA-1) | Potency (SKOV3) | Potency (Tov-21-G) | Potency (Tov112D)

CC(CC(C)O[C@@H]1O[C@H](CO)[C@@H](O)[C@H](O)[C@H]1O)OC(=O)/C=C/c1ccc(O)cc1 (some centres not stated)
inactive: Potency (C33A) | Potency (CAOV3) | outcome (CASKI) | Potency (Es-2) | Potency (HeLa) | Potency (Hek293T) | Potency (JEG-3) | Potency (OV90) | Potency (PA-1) | Potency (SKOV3) | Potency (Tov-21-G) | Potency (Tov112D)

COc1cc(C)c(C(=O)NC2C(C)OC(OC3CCC(C)C4C3C=C(C)C3/C(C)=C\CC/C(C)=C/C5(C)C=C(C(=O)O)C(C)CC56OC(=O)/C(=C(\O)C34C)C6=O)C(O)C2(C)O)c(O)c1 (configuration not stated)
inactive: activity change, negative = cytotoxicity (C33A) 8.62% [at 11.6 µM] | activity change, negative = cytotoxicity (CAOV3) 11.9% [at 11.6 µM] | activity change, negative = cytotoxicity (CASKI) 23.4% [at 11.6 µM] | activity change, negative = cytotoxicity (Es-2) -2.46% [at 11.6 µM] | activity change, negative = cytotoxicity (HeLa) 2.6% [at 11.6 µM] | activity change, negative = cytotoxicity (Hek293T) 9.94% [at 11.6 µM] | activity change, negative = cytotoxicity (JEG-3) 4.16% [at 11.6 µM] | activity change, negative = cytotoxicity (OV90) 6.29% [at 11.6 µM] | activity change, negative = cytotoxicity (PA-1) -2.04% [at 11.6 µM] | activity change, negative = cytotoxicity (SKOV3) -10.1% [at 11.6 µM] | activity change, negative = cytotoxicity (Tov-21-G) 4.24% [at 11.6 µM] | activity change, negative = cytotoxicity (Tov112D) 8.49% [at 11.6 µM]

CC(C/C=C/C(C)(C)O)C1CCC(C)(O)C(O)C1 (configuration not stated)
inactive: Potency (C33A) | Potency (CAOV3) | outcome (CASKI) | Potency (Es-2) | Potency (HeLa) | Potency (Hek293T) | Potency (JEG-3) | Potency (OV90) | Potency (PA-1) | Potency (SKOV3) | Potency (Tov-21-G) | Potency (Tov112D)

COC(=O)[C@]1(Cc2ccc(O)c(CC=C(C)C)c2)OC(=O)C(O)=C1c1ccc(O)cc1
inactive: Potency (C33A) | Potency (CAOV3) | outcome (CASKI) | Potency (Es-2) | Potency (HeLa) | Potency (Hek293T) | Potency (JEG-3) | Potency (OV90) | Potency (PA-1) | Potency (SKOV3) | Potency (Tov-21-G) | Potency (Tov112D)

COc1cc(/C=C/C(=O)O[C@H]2[C@H](O)[C@@H](CO)O[C@@]2(CO)O[C@H]2O[C@H](CO)[C@@H](O)[C@H](O)[C@H]2O)cc(OC)c1O
inactive: Potency (C33A) | Potency (CAOV3) | outcome (CASKI) | Potency (Es-2) | Potency (HeLa) | Potency (Hek293T) | Potency (JEG-3) | Potency (OV90) | Potency (PA-1) | Potency (SKOV3) | Potency (Tov-21-G) | Potency (Tov112D)

CC1(C)CCC[C@]2(C)C1CC=C(CO)[C@H]2CC/C(=C/CO)CO (some centres not stated)
inactive: Potency (C33A) | Potency (CAOV3) | outcome (CASKI) | Potency (Es-2) | Potency (HeLa) | Potency (Hek293T) | Potency (JEG-3) | Potency (OV90) | Potency (PA-1) | Potency (SKOV3) | Potency (Tov-21-G) | Potency (Tov112D)
